The campaign covered roughly 69,000 compounds. About 8,600 (12%) showed an effect of 50% or more. For the sample, strong results were picked, then their nearest neighbours and some compounds at random.
Test system: Plasmodium berghei
Assay: Screen against P. berghei liver stage (PbLuc), transformed with Luciferase, at 10uM
Assay type: functional, HepG2
Details: tested at 10 uM

Compound | INHIBITION [%]
O=C(COc1ccc(F)cc1F)N1CCOCC(O)(CN2CCCC2)C1 (stereo unspecified) | 11.8
Cc1cc2c(=O)n(CCSc3ncn[nH]3)cnc2s1 | 29.4
c1ncn(CC2CN(Cc3nc(-c4ccsc4)no3)CCO2)n1 (stereo unspecified) | -3.165
COCC(=O)N1CCC(C(=O)c2cc(C)cnc2N)CC1 | 58.1
CC(=O)c1cccc(NC(=O)CN2CCCC(C3OCCO3)C2)c1 (stereo unspecified) | 53.4
Cc1ccc(CNc2cc3c(cc2Cl)NC(=O)CO3)cc1C | 56
O=C(c1ccc[nH]1)N1CCc2onc(COc3cccnc3)c2C1 | 21.8
Cn1ncc2c(NCC3CCCN3c3cccnn3)ncnc21 (stereo unspecified) | 21.5
Cc1ccc(Oc2ncccc2C(=O)O)c(C)c1 | -16.2
Cc1nn(C)c(N2CCOCC2)c1CNC(C(N)=O)c1ccccc1 (stereo unspecified) | -32.4
Cc1ccccc1C(=O)NC(C)CN1CCOC1=O (stereo unspecified) | 39.3
CCOC(=O)N1CCN(C(=O)c2sc(-c3ccccc3F)nc2C)CC1 | 39.9
O=C(CN1CCC(c2ccnn2CCO)CC1)NCC1CCCCC1 | -17.6
OC(COCc1ccccc1)CN1CCC(Cn2cccn2)CC1 (stereo unspecified) | 43.5
O=C(COc1ccccc1)NCCNC(=O)c1scnc1Cl | 23.5
Cn1nc(Cn2ccnc2)c2c1CN(c1nccs1)C2 | 3.88
Cc1cc(C)nc(NCCC(=O)Nc2ccc(Cn3cncn3)cc2)n1 | 55.1
Cc1ccc(C(=O)NC2CCN(Cc3noc(CC(C)C)n3)CC2)s1 | 71.8
Cn1cccc1C(=O)N1CCC2(CCCN(CC3CCC3)C2=O)C1 (stereo unspecified) | 53.6
Cc1cccc(C(=O)N2C[C@@H]3CCN(C(C)C)C[C@@H]3C2)c1 | -38.1
CC(C)c1ccc(C2CC(=O)Nc3c2cnn3C)cc1 (stereo unspecified) | 14.7
Cc1nc(N2CCC3(CCCN(CCO)C3=O)C2)c2sccc2n1 (stereo unspecified) | 40.5

Compound | INHIBITION [%]
CNC(=O)N1C[C@@H]2C[C@H](C(=O)Nc3ccccc3)[C@H](C1)O2 | 62
CCNc1cc2c(nn1)CCN(C(=O)c1cc3cccc(C)c3o1)C2 | 70.8
O=C(NCc1ccc(Cl)cc1Cl)NCC1(O)CCSC1 (stereo unspecified) | 31.2
Cc1cn2c(=O)c(-c3ccnc(N[C@@H]4CCOC4)n3)cnc2s1 | 17.4
COc1ccc(OC2CCN(C(=O)c3cnc(C)s3)CC2)cc1 | 30.8
COc1cccc(OCCNS(=O)(=O)Cc2ccccc2)c1 | 10.7
CCOCC(O)CN1CCN(C(=O)C(C)(C)CC)CC1 (stereo unspecified) | 24
CN(C(=O)NCCN1CCOCC1)C1CCN(c2ccccc2)C1=O (stereo unspecified) | 13.375
O=C(c1ccc(F)cc1Cl)N1CCC(Nc2cccnn2)CC1 | 41.4
Cc1cccc(-c2cc(C(=O)O)sn2)c1 | -12.1
CCc1cnc(C)nc1N1CCS(=O)(=O)CC1 | 57.3
CC(=O)N1CCCC(C(=O)NCCOc2cc(C)cc(C)c2)C1 (stereo unspecified) | -33.7
NC1CCC(CN2CCCn3nc(CNC(=O)C4CCC4)cc3C2)CC1 (stereo unspecified) | 18.4
COC1COC2(CCN(Cc3ccccc3Cl)CC2)C1 (stereo unspecified) | -40.3
CC(=O)c1ccc(OCC(=O)NS(=O)(=O)c2cccnc2)cc1 | 35.9
COCC(=O)N1CCC([C@@H]2C[C@H](C(F)(F)F)n3nc(C)cc3N2)CC1 | -6.92
COCC(=O)N1CCC(c2ccc(OC)cc2)C1 (stereo unspecified) | 23.6
O=C(Nc1ccccc1Cn1cccn1)N1CCC(N2CCCC2)C1 (stereo unspecified) | 5.42
CCc1ccc(CNC(=O)Nc2cc(C)on2)s1 | 39.7
Cc1c(C)n(-c2ccccn2)c2nc3c(c(N)c12)CCCCC3 | 32.2
CC(C)Cc1nc(CN2CCCC2Cn2cncn2)no1 (stereo unspecified) | 9.85
CC(O)CN1CCN(C(=O)c2cc3ccccc3c(=O)[nH]2)CC1 (stereo unspecified) | -3.95

Compound | INHIBITION [%]
CC1c2ncc(Cn3cccn3)n2CCN1S(C)(=O)=O (stereo unspecified) | 43
CCOc1cccc(CCNC(=O)Cc2ccccc2O)n1 | 20.1
O=C(CCc1ccccc1)N1CCCCC1Cn1cccn1 (stereo unspecified) | 29.4
Cc1cnc(-c2nc(NC3CCCC3)ncc2-c2onc(C)c2C)cn1 | -29.8
CC(O)CN1CCN(C(=O)c2cnn(-c3ccc(Cl)cc3)c2)CC1 (stereo unspecified) | 16.6
Cc1ccc(N2CCC3(CC2)CCN(C2CCOCC2)CC3)nn1 | 58.7
CN1CCCCCC1C(=O)N1CCN(c2ccccc2C#N)CC1 (stereo unspecified) | 62.4
CCCc1noc(CN2CCCC2c2c(C)nn(C)c2OC)n1 (stereo unspecified) | 42.9
Fc1cc(CN2CCOC3(CCOCC3)C2)ccc1Cl | -27.8
CCn1cc(NC(=O)c2cccc(OCC(F)(F)F)n2)cn1 | 51.5
CCN1CC(C(=O)NC(C)(C)C(=O)OC)CC1=O (stereo unspecified) | -10.3
COc1c(C)cnc(CN(C)C2CCOC3(CCOCC3)C2)c1C (stereo unspecified) | 43.6
Cc1ccc(CN2CCCC3(CCCC(=O)N3C)C2)s1 (stereo unspecified) | 4.98
Cc1nn(C)c(C)c1-c1ccnc(N(C)Cc2noc(C(C)C)n2)n1 | 4.35
CCN1CCCC(O)(c2nc(C)c(CCOc3ccccc3F)s2)CC1 (stereo unspecified) | 7.52
Cc1ncnc2c1CCN(C(=O)c1cccnc1)CC2 | -2.17
COc1cnc(N2C[C@@H](CN3CCOCC3)[C@@H](CO)C2)nc1 | -35
O=C(c1ccco1)N1CCC2(CC1)C(=O)Nc1ccccc12 | 64.4
O=C([C@H]1CC[C@@H]2[C@@H](CCN2c2ncccn2)O1)N1CCCCO1 | -13.2
COCCCN1Cc2cccc(NC(=O)c3ccccc3Cl)c2C1 | 50
COc1ccc(OC)c(C(O)CN2CCN(C3CCCC3)CC2)c1 (stereo unspecified) | -113
c1ccc2sc(N3CCN(c4ncnc5c4CCC5)CC3)nc2c1 | 79.9

Compound | INHIBITION [%]
CC(C)n1c2ccccc2c2c1cc(C(=O)NCCO)n2C(=O)N(C)C | 55.7
Cc1ccc(C(=O)N2CCC3(CCCN(c4ccc(C)nn4)C3)C2)cn1 (stereo unspecified) | 18.6
CCOCc1cnc2n1CCN(Cc1scnc1C)C2C (stereo unspecified) | 20.1
CC(=O)N1CCC(NCc2cccnc2N(C)Cc2ccccc2)CC1 | 6.31
COc1ccc(C(=O)NC2CC2)c(OC)c1 | 23.6
COc1ccc2nnc(CCCC(=O)NCc3ccccc3F)n2n1 | -6.09
Cc1nc(NC(=O)NCc2cccnc2NCCN(C)C)sc1C | 37.7
Cc1nn2c(N3CCCC(C#N)C3)cc(-c3ccccc3)nc2c1C (stereo unspecified) | 19.5
COc1cc(C)c(NC(=O)NCCn2cccc2)cc1OC | 52.2
CC(=O)NS(=O)(=O)c1ccc(F)cc1C(F)(F)F | 35
Cc1ncc(CN2CCOC(c3ccc(-c4cc[nH]n4)cn3)C2)s1 (stereo unspecified) | 19.6
COCc1cc(N(C)Cc2cnccn2)nc(C(C)(C)C)n1 | 62
Cc1cc(C)n(C2CCCN(C(=O)c3ccc(F)c(F)c3)C2)n1 (stereo unspecified) | 18.7
O=C1CCOC[C@]2(CN(Cc3ccccc3)C[C@H]2c2cccnc2)N1 | 20.6
Cc1cc(C)n(CNc2nonc2C(N)=O)n1 | 44.1
Cn1cc(-c2nc(CN3CCN(c4nccs4)CC3)cs2)cn1 | 42.7
O=C(NCc1ccco1)c1nn(C2CCS(=O)(=O)C2)c2c1CCCC2 (stereo unspecified) | -18.2
O=C(O)c1ccnc(-c2ccnc(NCCc3ccc(F)cc3)n2)c1 | 8.74
c1ccc(COC[C@H]2CC[C@H]3[C@H](CCN3Cc3cccs3)O2)nc1 | 49.7
Cc1nc(CN2C(=O)CCC23CCN(Cc2cccn2C)CC3)cs1 | 29.3
CCN(C(=O)C1CCC1)C(c1cccnc1)c1ccc2c(c1)CCO2 (stereo unspecified) | 66.2
O=C(c1ccco1)N1CCOCC2(CCN(C3CCOCC3)C2)C1 (stereo unspecified) | 8.69

Compound | INHIBITION [%]
COc1ccc(N(C)Cc2nc3c(cnn3C)c(=O)[nH]2)cc1OC | 35.9
CC(=O)Nc1nc(CN(C)CC2CCCN2c2cccnn2)cs1 (stereo unspecified) | 51.7
c1cnc(-c2nc(CN3CCC(c4ccn[nH]4)CC3)cs2)nc1 | 12.8
O=C1NCCCC12CCN(S(=O)(=O)N1CCOCC1)C2 (stereo unspecified) | -3.24
CC(CCc1ccccc1)N1CCC(C(=O)Nc2ccccn2)CC1 (stereo unspecified) | -6.46
CN(Cc1ccco1)[C@@H]1CN(Cc2ccsc2)C[C@@H]2CCCO[C@@H]21 | 17.5
COCCN1CCn2c(CN(C)C(C)C)cnc2C1 | -8.28
Cc1ccc(-c2n[nH]cc2CNCC2CCN(CC(F)(F)F)C2)o1 (stereo unspecified) | 27.5
CCC(C(=O)NCc1ccn(-c2ccc(F)cc2)n1)N1CCCC1=O (stereo unspecified) | 2.82
Cc1nn(C)c(C)c1CN(C)C(=O)c1cc(NC(=O)C2CC2)n(C)n1 | 44.05
CCOc1ccc(Cl)c(C(=O)NC)n1 | 49
O=C(NCCN1CCC(c2cccs2)CC1)c1ccccc1C(F)(F)F | 40.9
Cc1nc(SC2CCN(c3sccc3C#N)C2=O)oc1C (stereo unspecified) | 51.5
Cc1cccc(NC2CCN(C(=O)Nc3ccncc3)CC2)n1 | 16.8
COCCNc1ccc(CC2CCCNC2)cn1 (stereo unspecified) | 44.3
Cc1nc(C)n(CC2CN(CC(=O)Nc3cccnc3)CCO2)n1 (stereo unspecified) | -13.2
CC(CN1CCOCC1)NC(=O)NCc1ccc(Cl)s1 (stereo unspecified) | -34.7
COc1ccc2c(c1)OCC(Cc1ccc(C)nc1N)C2 (stereo unspecified) | 57.2
